Experimental data taken from PMC8384837, “Expanding the binding specificity for RNA recognition by a PUF domain”.

What was measured:
Test in all cases: yeast three-hybrid, YBZ-1, SC-Leu-His + 0.5 mM 3-AT, 4 days
Conditions in all cases: tags: N-Gal4 AD-HA kept; label: inside an RPR1-promoter hybrid RNA with tandem MS2 sites; ssRNA
PUM1 PUF domain R4-ANY = PUM1 PUF domain R4-ANY (Homo sapiens, UniProt Q14671 828-1176, N971A;H972N;Q975Y)
How it was run: (§1)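 Sequencing with Illumina followed PCR amplification of the repeat regions from transformants grown four days on SC-Leu (input) or SC-Leu-His + 0.5 mM 3-AT (selection). The transformants were strain YBZ-1 with a LexA–MS2 coat fusion and a HIS3 reporter, carrying Pumilio-1 PUF domain libraries and matching RNA elements. The interaction score is the log change in variant frequency from input to selection, computed in log2 with a pseudocount of 1 for absent variants.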

PUM1 PUF domain R4-CPT = PUM1 PUF domain R4-CPT (Homo sapiens, UniProt Q14671 828-1176, N971C;H972P;Q975T)
How it was run: as §1

PUM1 PUF domain R1-GVK = PUM1 PUF domain R1-GVK (Homo sapiens, UniProt Q14671 828-1176, S863G;R864V;Q867K)
How it was run: as §1

PUM1 PUF domain R1-NKK = PUM1 PUF domain R1-NKK (Homo sapiens, UniProt Q14671 828-1176, S863N;R864K;Q867K)
How it was run: as §1

PUM1 PUF domain R1-GHR = PUM1 PUF domain R1-GHR (Homo sapiens, UniProt Q14671 828-1176, S863G;R864H;Q867R)
How it was run: as §1

PUM1 PUF domain R1-KKV = PUM1 PUF domain R1-KKV (Homo sapiens, UniProt Q14671 828-1176, S863K;R864K;Q867V)
How it was run: as §1

PUM1 PUF domain R5-VHM = PUM1 PUF domain R5-VHM (Homo sapiens, UniProt Q14671 828-1176, C1007V;R1008H;Q1011M)
How it was run: as §1

PUM1 PUF domain R5-WHA = PUM1 PUF domain R5-WHA (Homo sapiens, UniProt Q14671 828-1176, C1007W;R1008H;Q1011A)
How it was run: as §1

PUM1 PUF domain R5-FRT = PUM1 PUF domain R5-FRT (Homo sapiens, UniProt Q14671 828-1176, C1007F;Q1011T)
How it was run: as §1

PUM1 PUF domain R5-RAM = PUM1 PUF domain R5-RAM (Homo sapiens, UniProt Q14671 828-1176, C1007R;R1008A;Q1011M)
How it was run: as §1

PUM1 PUF domain R5-QCC = PUM1 PUF domain R5-QCC (Homo sapiens, UniProt Q14671 828-1176, C1007Q;R1008C;Q1011C)
How it was run: as §1

PUM1 PUF domain R3-YRC = PUM1 PUF domain R3-YRC (Homo sapiens, UniProt Q14671 828-1176, C935Y;Q939C)
How it was run: as §1

PUM1 PUF domain R7-KTE = PUM1 PUF domain R7-KTE (Homo sapiens, UniProt Q14671 828-1176, S1079K;N1080T)
How it was run: as §1

PUM1 PUF domain R7-EYN = PUM1 PUF domain R7-EYN (Homo sapiens, UniProt Q14671 828-1176, S1079E;N1080Y;E1083N)
How it was run: as §1

PUM1 PUF domain R7-RGN = PUM1 PUF domain R7-RGN (Homo sapiens, UniProt Q14671 828-1176, S1079R;N1080G;E1083N)
How it was run: as §1

PUM1 PUF domain R6-SWD = target: T1, PUM1 PUF domain R6-SWD (Homo sapiens, UniProt Q14671 828-1176, N1043S;Y1044W;Q1047D)
T1 sequence: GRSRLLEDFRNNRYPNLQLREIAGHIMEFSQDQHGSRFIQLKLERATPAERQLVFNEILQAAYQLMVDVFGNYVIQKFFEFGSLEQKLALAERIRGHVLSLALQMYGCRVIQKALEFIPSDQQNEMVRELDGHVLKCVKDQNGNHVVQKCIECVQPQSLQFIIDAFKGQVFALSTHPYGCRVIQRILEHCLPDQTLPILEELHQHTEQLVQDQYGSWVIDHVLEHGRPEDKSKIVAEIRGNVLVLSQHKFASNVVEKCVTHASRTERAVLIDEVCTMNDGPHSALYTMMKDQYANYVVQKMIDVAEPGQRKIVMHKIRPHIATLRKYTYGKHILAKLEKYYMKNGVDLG
How it was run: as §1

PUM1 PUF domain R3-GPK = PUM1 PUF domain R3-GPK (Homo sapiens, UniProt Q14671 828-1176, C935G;R936P;Q939K)
How it was run: as §1

PUM1 PUF domain R8-MHP = PUM1 PUF domain R8-MHP (Homo sapiens, UniProt Q14671 828-1176, N1122M;Y1123H;Q1126P)
How it was run: as §1

PUM1 PUF domain R8-HFD = PUM1 PUF domain R8-HFD (Homo sapiens, UniProt Q14671 828-1176, N1122H;Y1123F;Q1126D)
How it was run: as §1

## GGCUAGAACUAGUGGAUCCCCCGGCGCCCGGCGGCUCGAGCCCGGGUAAGUGUAUAUAGUCUGCAUGCCGCCGGGCGCCAUGCCUGCAGGUCGACUCUAGAAAACAUG
PUM1 PUF domain R4-ANY
  binding signal: 3.22 log2 enrichment (interaction score)
PUM1 PUF domain R4-CPT
  binding signal: 3.09 log2 enrichment (interaction score)

## GGCUAGAACUAGUGGAUCCCCCGGCGCCCGGCGGCUCGAGCCCGGGUAAGUGUACAUAGUCUGCAUGCCGCCGGGCGCCAUGCCUGCAGGUCGACUCUAGAAAACAUG
PUM1 PUF domain R4-CPT
  binding signal: 1.75 log2 enrichment (interaction score)

## GGCUAGAACUAGUGGAUCCCCCGGCGCCCGGCGGCUCGAGCCCGGGUAAGUGUAAAUCGUCUGCAUGCCGCCGGGCGCCAUGCCUGCAGGUCGACUCUAGAAAACAUG
PUM1 PUF domain R1-GVK
  binding signal: 3.43 log2 enrichment (interaction score)
PUM1 PUF domain R1-NKK
  binding signal: 4.39 log2 enrichment (interaction score)
PUM1 PUF domain R1-GHR
  binding signal: 2.23 log2 enrichment (interaction score)

## GGCUAGAACUAGUGGAUCCCCCGGCGCCCGGCGGCUCGAGCCCGGGUAAGUGUAAAUUGUCUGCAUGCCGCCGGGCGCCAUGCCUGCAGGUCGACUCUAGAAAACAUG
PUM1 PUF domain R1-GVK
  binding signal: 2 log2 enrichment (interaction score)
PUM1 PUF domain R1-GHR
  binding signal: 1.34 log2 enrichment (interaction score)

## GGCUAGAACUAGUGGAUCCCCCGGCGCCCGGCGGCUCGAGCCCGGGUAAGUGUAAAUAGUCUGCAUGCCGCCGGGCGCCAUGCCUGCAGGUCGACUCUAGAAAACAUG
PUM1 PUF domain R1-KKV
  binding signal: 2.4 log2 enrichment (interaction score)
PUM1 PUF domain R5-VHM
  binding signal: 2.73 log2 enrichment (interaction score)
PUM1 PUF domain R5-WHA
  binding signal: 1.08 log2 enrichment (interaction score)

## GGCUAGAACUAGUGGAUCCCCCGGCGCCCGGCGGCUCGAGCCCGGGUAAGUGUCAAUAGUCUGCAUGCCGCCGGGCGCCAUGCCUGCAGGUCGACUCUAGAAAACAUG
PUM1 PUF domain R5-WHA
  binding signal: 3.04 log2 enrichment (interaction score)
PUM1 PUF domain R5-FRT
  binding signal: 2.21 log2 enrichment (interaction score)
PUM1 PUF domain R5-RAM
  binding signal: 2.69 log2 enrichment (interaction score)

## GGCUAGAACUAGUGGAUCCCCCGGCGCCCGGCGGCUCGAGCCCGGGUAAGUGUAAAUGGUCUGCAUGCCGCCGGGCGCCAUGCCUGCAGGUCGACUCUAGAAAACAUG
PUM1 PUF domain R1-NKK
  binding signal: 3.03 log2 enrichment (interaction score)

## GGCUAGAACUAGUGGAUCCCCCGGCGCCCGGCGGCUCGAGCCCGGGUAAGUGUGAAUAGUCUGCAUGCCGCCGGGCGCCAUGCCUGCAGGUCGACUCUAGAAAACAUG
PUM1 PUF domain R5-QCC
  binding signal: 3.84 log2 enrichment (interaction score)

## GGCUAGAACUAGUGGAUCCCCCGGCGCCCGGCGGCUCGAGCCCGGGUAAGUGUAAGUAGUCUGCAUGCCGCCGGGCGCCAUGCCUGCAGGUCGACUCUAGAAAACAUG
PUM1 PUF domain R3-YRC
  binding signal: 4.22 log2 enrichment (interaction score)

## GGCUAGAACUAGUGGAUCCCCCGGCGCCCGGCGGCUCGAGCCCGGGUAAGUCUAAAUAGUCUGCAUGCCGCCGGGCGCCAUGCCUGCAGGUCGACUCUAGAAAACAUG
PUM1 PUF domain R7-KTE
  binding signal: 2.46 log2 enrichment (interaction score)
PUM1 PUF domain R7-EYN
  binding signal: 3.13 log2 enrichment (interaction score)
PUM1 PUF domain R7-RGN
  binding signal: 3.02 log2 enrichment (interaction score)

## GGCUAGAACUAGUGGAUCCCCCGGCGCCCGGCGGCUCGAGCCCGGGUAAGUGGAAAUAGUCUGCAUGCCGCCGGGCGCCAUGCCUGCAGGUCGACUCUAGAAAACAUG
PUM1 PUF domain R6-SWD
  binding signal: 5.64 log2 enrichment (interaction score)

## GGCUAGAACUAGUGGAUCCCCCGGCGCCCGGCGGCUCGAGCCCGGGUAAGUGUAAUUAGUCUGCAUGCCGCCGGGCGCCAUGCCUGCAGGUCGACUCUAGAAAACAUG
PUM1 PUF domain R3-GPK
  binding signal: 3.25 log2 enrichment (interaction score)

## GGCUAGAACUAGUGGAUCCCCCGGCGCCCGGCGGCUCGAGCCCGGGUAAGCGUAAAUAGUCUGCAUGCCGCCGGGCGCCAUGCCUGCAGGUCGACUCUAGAAAACAUG
PUM1 PUF domain R8-MHP
  binding signal: 2.6 log2 enrichment (interaction score)
PUM1 PUF domain R8-HFD
  binding signal: 2.46 log2 enrichment (interaction score)

## GGCUAGAACUAGUGGAUCCCCCGGCGCCCGGCGGCUCGAGCCCGGGUAAGUGUUAAUAGUCUGCAUGCCGCCGGGCGCCAUGCCUGCAGGUCGACUCUAGAAAACAUG
PUM1 PUF domain R5-FRT
  binding signal: 1.56 log2 enrichment (interaction score)
